Values joined by “and” are separate entries in the source; they are usually repeats but may differ in a detail not shown here. Identical values can stand only once. Results filed as inconclusive are left out. Active and inactive are the calls of the source. Calls come from the whole dose curve; as a rule, active = well fitted curve in either direction with a large enough effect (not every such curve was filed as active); inconclusive = small, poorly fitted or top-dose-only effect, or another doubt; inactive = flat fitted curve, though single readings scatter.
assay: NFAT Signaling Pathway (AID 444); settings: Jurkat NFAT-bla M1, carbachol, beta-lactamase ratio, 5 h; at 7.69 µM (top of the series)
Text: NCGC Assay Overview: The nuclear factor of activated T cells (NFAT) family of transcription factors has been found primarily in most immune system cells and some other non-immune cells. NFAT plays the immunomodulatory role, primarily in T-cell activation and differentiation. NFAT target genes are also involved in the regulation of apoptosis and differentiation in non-immune cell types. The NFAT sequence was engineered to the upstream of the ?-lactamase reporter gene and transfected into Jurkat cells with co-transfection of muscarinic receptor1 [provided by Invitrogen Corp]. When an extracellular stimulus, such as carbachol, binds to the GPCR M1 receptor, it stimulates a signaling cascade that activates NFAT response element and ?-lactamase expression by phosphorylating the NFAT binding protein. This cell based ?-lactamase reporter gene assay can accurately monitor any changes occurring along the NFAT pathway, and can be used for screening small molecule inhibitor or activator upon activation by carbachol EC50 concentration. A small molecular library were screened in a titration series resulting in AC50s (can be either IC50s or EC50s).
NCGC Assay Protocol Summary: The cells were prepared in RPMI 1640 medium containing 0.1% dialyzed FBS and 25 mM HEPES at 1.6 x 10^6cell/ml. The assay was performed in 1536-well plate format as follows: 5 ul of cell preparation 23 nl of compounds 1ul of carbachol (final concentration 1 uM) Briefly centrifuge the plates and incubate at 37 °C for 5 hours 1 ul of CCF4 dye mixture Incubate the plates at RT for 1 hour Read the plate in EnVision plate reader (Ex= 405nm, and Em1=460nm and Em2=530nm). The %Activity was determined from the ratio of 460nm/530nm. Data normalization and AC50 calculations were accomplished using GeneData software.
% is set by controls: 0 for no effect and ±100 for the full control effect.

Structure (SMILES)	activity change, negative = inhibition
Cc1ccccc1-c1cncnc1NCCc1cnc[nH]1	-8.8% (inactive)
O=C(Nc1ccccc1)N1CC[C@@]2(CCCN(C(=O)Oc3ccccc3)C2)C1	1.93% (inactive)
N#Cc1ccc(CN2CC[C@@]3(CCCN(C(=O)Oc4ccccc4)C3)C2)cc1	-16.4% (inactive)
c1cnc(N2CC[C@@]3(CCCNC3)C2)nc1	-23.9% (inactive)
CS(=O)(=O)N1CCC2(CC1)CN(Cc1ccncc1)C2	6.37% (inactive)
O=C(c1csnn1)N1CCC[C@@]2(CCN(Cc3ccncc3)C2)C1	-2.7% (inactive)
CS(=O)(=O)N1CCC2(CCCN(Cc3ccncc3)C2)CC1	-20.7% (inactive)
COc1ccc(NC(=O)N2CC3(CCN(C(=O)Oc4ccccc4)CC3)C2)cc1	3.27% (inactive)
O=C(Oc1ccccc1)N1CCC[C@@]2(CCN(C(c3ccccc3)c3ccccc3)C2)C1	-12.9% (inactive)
CN1CCCC2(CCN(C(=O)c3ccncc3)CC2)C1	-16.6% (inactive)
N#Cc1ccc(CN2CC[C@@]3(CCCNC3)C2)cc1	-7.45% (inactive)
Clc1ccccc1-c1cncnc1NCCc1cnc[nH]1	-21.6% (inactive)

same assay, conditions: Jurkat NFAT-bla M1, carbachol, beta-lactamase ratio, 5 h; at 17.2 µM (top of the series)

Structure (SMILES)	activity change, negative = inhibition
CCN(CC)C(=O)N[C@@H]1C[C@H]2c3cccc4[nH]cc(c34)C[C@@H]2N(C)C1	3.13% (inactive) and -9.31% (inactive)
CC(=O)O[C@H]1CC[C@@]2(C)C(=CC[C@@H]3[C@H]2CC[C@]2(C)C(=O)CC[C@H]32)C1	-13.7% (inactive)
C#C[C@@]1(O)CC[C@@H]2[C@@H]3CCC4=CC(=O)CC[C@@]4(C)[C@H]3CC[C@]21C	-15.1% (inactive)
CC1=CC(=O)C2=C(C)C[C@@H](O)[C@@H]3[C@@H](OC(=O)[C@H]3C)[C@H]12	-5.22% (inactive)
C[C@@]12CC(=O)[C@H]3[C@@H](CCC4=CC(=O)CC[C@]43C)[C@H]1CCC2=O	2.56% (inactive)
Clc1ccc([C@@H](OCCN2CCCCC2)c2ccccc2)cc1	-74.4% (active)
CN1[C@@H]2CCC[C@H]1CC(=O)C2	-4.22% (inactive)
Nc1c(C(=O)NCc2ccco2)c2nc3ccccc3nc2n1Cc1ccc(F)cc1	108% [activator] (active)
CC(C)[C@@]1(NC(=O)[C@@H]2C[C@H]3c4cccc5[nH]cc(c45)C[C@@H]3N(C)C2)O[C@]2(O)[C@H]3CCCN3C(=O)[C@H](Cc3ccccc3)N2C1=O	1.85% (inactive)
CC[C@@H]1[C@@H]2C[C@H]3[C@H]4N(C)c5ccccc5[C@@]45C[C@@H]([C@@H]2[C@@H]5O)N3[C@H]1O	-7.21% (inactive)
CN1CCC2=C[C@H](O)[C@@H]3OC(=O)c4cc5c(cc4[C@H]3[C@H]21)OCO5	-12.8% (inactive)
C[C@H]1C(=O)O[C@@H]2CCN3CC=C(COC(=O)[C@@](C)(O)[C@@]1(C)O)[C@H]23	3.38% (inactive)
C[C@H]1CN(C2CCC(C#N)(c3ccc(F)cc3)CC2)CC[C@@]1(C(=O)O)c1ccccc1 (stereo not given in full)	-14% (inactive)
CNC[C@H](O)c1ccc(O)cc1	-22.7% (inactive)
CC(=O)N[C@@H]1CCSC1=O	-13% (inactive)
CS(=N)(=O)CC[C@@H](N)C(=O)O (stereo not given in full)	-1.86% (inactive)
C/C=C1\C[C@H](C)[C@@](O)(CO)C(=O)OCC2=CCN3CC[C@@H](OC1=O)[C@@H]23	-20.5% (inactive)
CN1[C@@H]2CC[C@H]1CC(O)C2 (stereo not given in full)	-15.4% (inactive)
CC[C@@]1(c2ccc(N)cc2)CCC(=O)NC1=O	-14.6% (inactive)
COc1ccc2c(c1O)-c1c(OC)c(OC)cc3c1[C@H](C2)N(C)CC3	-3.12% (inactive)
C[C@H](NC(C)(C)C)C(=O)c1cccc(Cl)c1	-9.97% (inactive)

same assay, conditions: Jurkat NFAT-bla M1, carbachol, beta-lactamase ratio, 5 h; at 38 µM (top of the series)

Structure (SMILES)	activity change, negative = inhibition
NCC#Cc1ccccc1	3.19% (inactive)
CNC[C@H](O)c1ccc(O)cc1	10.5% (inactive)
CS(=N)(=O)CC[C@@H](N)C(=O)O (stereo not given in full)	4.5% (inactive)
CCc1c(C(=O)OC)ncc2[nH]c3cc(OC)c(OC)cc3c12	-26.6% (inactive)
CC[C@@]1(c2ccc(N)cc2)CCC(=O)NC1=O	6.21% (inactive)
COc1cc(C=C(C#N)C#N)cc(O)c1O	-29.4% (inactive)
C[C@H](NC(C)(C)C)C(=O)c1cccc(Cl)c1	-9.57% (inactive)

— PubChem BioAssay (NCATS)
